{"source": "PubChem BioAssay (EPA / NIEHS)", "note": "Several values for one entry are separate records, joined by “and”; a condition that tells them apart may be missing. Identical values can stand only once. More than one record can exist for a structure, and the calls need not agree. Activity calls are given as the source filed them. The calls were made as follows: active = hit-call score of the fitted dose curve at least 0.9, where 1 is the maximum; inactive = score below 0.9.", "data": [{"read-out": "urokinase plasminogen activator (uPA), PLAU (gene 5328)", "assay": "BSK_BE3C_uPA: BioMAP Diversity Plus: BE3C Assay for urokinase plasminogen activator (uPA) Biomarker Activity (AID 2283038);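 as to outcome: uPA read one day after compound addition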", "settings": "primary human bronchial epithelial cells; actives raise or lower the signal", "protocol": "BSK_BE3C is a cell-based, multiplexed-readout assay that uses bronchial epithelial cell, a human lung primary cell, with measurements taken at 24 hours after chemical dosing in a 96-well plate.BSK_BE3CA is an assay component measured in the BSK_BE3C assay. It measures uPA antibody related to regulation of gene expression using ELISA technology.Data from the assay component BSK_BE3CA was analyzed into 1 assay endpoint. This assay endpoint, BSK_BE3CA, was analyzed with bidirectional fitting relative to DMSO as the negative control and baseline of activity. Using a type of binding reporter, gain or loss-of-signal activity can be used to understand changes in the signaling as they relate to the gene PLAU. Furthermore, this assay endpoint can be referred to as a primary readout, because this assay has produced multiple assay endpoints where this one serves a signaling function. To generalize the intended target to other relatable targets, this assay endpoint is annotated to the protease intended target family, where the subfamily is serine protease.\nThe levels of cell surface (or secreted, indicated by the prefix \"s\") biomarker endpoints were measured by ELISA. Overt cytotoxicity to cells in confluent adherent cultures (all systems other than the BT system) was assessed by measuring total protein levels using sulforhodamine B (SRB) staining in parallel cultures at the time of biomarker measurements, indicated as SRB endpoints. For proliferation assays for adherent cell types, individual cell types are cultured at sub-confluence and relative cell numbers quantified by SRB staining at time points optimized for each system (48 h: 3C and CASM3C systems; 72 h: BT and HDF3CGF systems; 96 h: SAg system). SRB was performed by staining cells with 0.1% SRB after fixation with 10% TCA and reading wells at 560 nm.Viability and proliferation of PBMC (T cells) was quantified by Alamar Blue reduction for the SAg and BT systems. For PBMC viability (referred to as PBMC Cytotoxicity within the assay endpoint names), cells were plated (75,000/well in a 96-well plate) and then chemical samples added for 1 h before addition of activators, SEB and TSST-1 (20 ng/mL final concentration each). Cells were incubated for 90 h. Then, Alamar Blue (20 uL/well) (Invitrogen, Cat DAL1100) was added for 6 h, and the plates were read with a fluorescence microplate reader at 546/580 nm (excitation/emission). For PBMC proliferation, cells were plated and activated as above but incubated for only 16 h prior to addition of Alamar Blue. Plates were read after 6 h.", "values": [{"smiles": "Cc1cc(-c2ccc(N)c(C)c2)ccc1N", "outcome": "inactive"}, {"smiles": "ClC1=C(Cl)[C@]2(Cl)[C@@H]3[C@@H](Cl)[C@H]4O[C@H]4[C@@H]3C1(Cl)C2(Cl)Cl", "outcome": "inactive"}, {"smiles": "O=C(N[C@H]1CN2CCC1CC2)c1cc2ccoc2cn1", "outcome": "inactive"}, {"smiles": "O=C(NC(=O)c1c(F)cccc1F)Nc1cc(Cl)c(OC(F)(F)C(F)F)c(Cl)c1", "outcome": "inactive"}, {"smiles": "CCC(C)c1cc([N+](=O)[O-])cc([N+](=O)[O-])c1O", "note": "(stereo not given)", "AC50": "4.72 µM (active)"}, {"smiles": "O=C(NC(=O)c1cc(F)c(F)cc1Cl)Nc1cc(F)ccc1N1CCC(C(=O)O)CC1", "outcome": "inactive"}, {"smiles": "COS(=O)(=O)OC", "outcome": "inactive"}, {"smiles": "ClC(Cl)=C(c1ccc(Cl)cc1)c1ccc(Cl)cc1", "AC50": "13.1 µM (active)"}, {"smiles": "Clc1ccc(C(c2ccccc2Cl)C(Cl)(Cl)Cl)cc1", "note": "(stereo not given)", "outcome": "inactive"}, {"smiles": "O=S(=O)(O)C(F)(F)C(F)(F)C(F)(F)C(F)(F)C(F)(F)C(F)(F)F", "outcome": "inactive"}, {"smiles": "Nn1cnnc1", "outcome": "inactive"}, {"smiles": "CCC(=O)O[C@H]1CC[C@H]2[C@@H]3CCC4=CC(=O)CC[C@]4(C)[C@H]3CC[C@]12C", "outcome": "inactive"}, {"smiles": "CCCCCCCCCc1ccc(O)cc1", "AC50": "15.1 µM (active)"}, {"smiles": "CCC(C)(c1ccc(O)cc1)c1ccc(O)cc1", "AC50": "4.96 µM (active)"}, {"smiles": "CC(C)C(=O)OCC(C)(C)C(OC(=O)C(C)C)C(C)C", "note": "(stereo not given)", "outcome": "inactive"}, {"smiles": "O=C(O)C(F)(F)C(F)(F)C(F)(F)C(F)(F)C(F)(F)C(F)(F)C(F)(F)C(F)(F)C(F)(F)F", "outcome": "inactive", "AC50": "16.1 µM (active) and 7.94 µM (active)"}, {"smiles": "C=CC(=O)NCNC(=O)C=C", "outcome": "inactive"}, {"smiles": "O=NN(c1ccccc1)c1ccccc1", "outcome": "inactive"}, {"smiles": "CC(c1ccc(O)cc1)(c1ccc(O)cc1)c1ccc(O)cc1", "AC50": "3.25 µM (active)"}, {"smiles": "CO/C=C(/C(=O)OC)c1ccccc1COc1cccc(C(F)(F)F)n1", "outcome": "inactive"}, {"smiles": "Cc1cccc(C)c1N", "outcome": "inactive"}, {"smiles": "C=CC(N)=O", "outcome": "inactive"}, {"smiles": "CCSC(=O)N(CC)C1CCCCC1", "outcome": "inactive"}, {"smiles": "Cc1cccc([N+](=O)[O-])c1", "outcome": "inactive"}, {"smiles": "ClC1=C(Cl)[C@]2(Cl)[C@@H]3[C@H]4C[C@H]([C@@H]5O[C@H]45)[C@@H]3[C@@]1(Cl)C2(Cl)Cl", "outcome": "inactive"}, {"smiles": "Cc1ccccc1CO[C@@H]1C[C@@]2(C(C)C)CC[C@]1(C)O2", "AC50": "11.2 µM (active)"}, {"smiles": "NS(=O)(=O)C(F)(F)C(F)(F)C(F)(F)C(F)(F)C(F)(F)C(F)(F)C(F)(F)C(F)(F)F", "outcome": "inactive", "AC50": "47.3 µM (active) and 55.1 µM (active)"}, {"smiles": "C[C@]12CCC(=O)C=C1CC[C@@H]1[C@@H]2CC[C@@]2(C)[C@H]1CC[C@]2(C)O", "outcome": "inactive"}, {"smiles": "COc1ccc(O)c(C(C)(C)C)c1", "outcome": "inactive"}, {"smiles": "Sc1ccccc1", "outcome": "inactive"}, {"smiles": "C1CC2OC2CC1C1CO1", "note": "(stereo not given)", "outcome": "inactive"}, {"smiles": "Cc1cc2c3c(c1)C(c1ccccc1)=N[C@@H](NC(=O)c1ccncc1)C(=O)N3CC2", "outcome": "inactive"}, {"smiles": "Clc1ccc(C(Cl)(Cl)Cl)cc1", "outcome": "inactive"}, {"smiles": "ClC1=C(Cl)[C@]2(Cl)[C@@H]3[C@@H]4C[C@@H]([C@H]5O[C@@H]45)[C@@H]3[C@@]1(Cl)C2(Cl)Cl", "outcome": "inactive"}, {"smiles": "CC(C)(O)C(=O)Nc1ccc([N+](=O)[O-])c(C(F)(F)F)c1", "outcome": "inactive"}, {"smiles": "Clc1ccc(Cl)cc1", "outcome": "inactive"}, {"smiles": "CCCCCCCCCC[N+](C)(C)CCCCCCCCCC", "AC50": "5.43 µM (active)"}, {"smiles": "Nc1ccc(-c2ccc(N)cc2)cc1", "outcome": "inactive"}]}]}
